Experimental data from PubChem BioAssay (NCATS).
Results filed as inconclusive are left out. The source made the active and inactive calls. Calls come from the whole dose curve; as a rule, active = well fitted curve in the direction sought with a large enough effect; inconclusive = small, poorly fitted or top-dose-only effect, or another doubt; inactive = no such curve, though single readings can be large; an effect the other way counts as inactive or inconclusive. Where a SMILES comes first, the peptide text is derived from it.

Legend:
HaCat = assay: Cytotoxic Profiling of Annotated Libraries Using Quantitative High-Throughput Screening (AID 1296008); settings: Five cell lines viability, CellTiter-Glo ATP luminescence, 48-72 h; max response: active compounds read low; note: nearly all actives have a fitted effect of over 60% in size
Outline: (§1)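 Compounds were pin-transferred onto cells and incubated 48 or 72 hr at 37 degree Celsius, 95% humidity. CellTiter-Glo was added, plates sat 10 min at room temperature, then ATP-coupled luminescence was imaged as the viability read-out.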

NIH3T3 [1] = assay: as above; settings: Five cell lines viability, CellTiter-Glo ATP luminescence, 48-72 h; max response: active compounds read low
Outline: as §1

MCC-13 = assay: qHTS assay to identify novel small-molecules to repurpose for Merkel cell carcinoma treatment (AID 1296009); settings: MCC and control cell lines, CellTiter-Glo viability, 72 h; series mostly up to 46 µM; note: nearly all actives have a fitted effect of over 60% in size
Outline: (§2)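 qHTS format: cells treated with library compounds in DMSO across 8 (NPC) or 11 (MIPE) concentrations. Readout after 72 hr at 37 degree celsius was CellTiter-Glo luminescence.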

MCC-26 = assay: as above; settings: MCC and control cell lines, CellTiter-Glo viability, 72 h; series mostly up to 46 µM
Outline: as §2

MKL-1 = assay: as above; settings: MCC and control cell lines, CellTiter-Glo viability, 72 h; series mostly up to 46 µM
Outline: as §2

MKL-2 = assay: as above; settings: MCC and control cell lines, CellTiter-Glo viability, 72 h; series mostly up to 46 µM
Outline: as §2

NIH3T3 [2] = assay: as above; settings: MCC and control cell lines, CellTiter-Glo viability, 72 h; at 44.8 µM (top of the series) unless noted
Outline: as §2

UISO = assay: as above; settings: MCC and control cell lines, CellTiter-Glo viability, 72 h; series mostly up to 46 µM
Outline: as §2

WaGa = assay: as above; settings: MCC and control cell lines, CellTiter-Glo viability, 72 h; series mostly up to 46 µM
Outline: as §2

C33A = assay: Primary qHTS to identify gynecologic anti-cancer compounds using libraries of approved drugs and bioactive compounds (AID 1345084); settings: Gynecologic cancer cell panel viability, ATPlite luminescence, 48 h; series mostly up to 57.5 µM; note: nearly all actives have a fitted effect of over 55% in size
Outline: (§3)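 Cytotoxicity screen measuring ATP content by luciferase luminescence. Each compound is applied at five concentrations for 48 h at 37 C with 5% CO2.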

CAOV3 = assay: as above; settings: Gynecologic cancer cell panel viability, ATPlite luminescence, 48 h; series mostly up to 57.5 µM
Outline: as §3

CASKI = assay: as above; settings: Gynecologic cancer cell panel viability, ATPlite luminescence, 48 h; series mostly up to 57.5 µM
Outline: as §3

Es-2 = assay: as above; settings: Gynecologic cancer cell panel viability, ATPlite luminescence, 48 h; series mostly up to 57.5 µM
Outline: as §3

Hek293T [3] = assay: as above; settings: Gynecologic cancer cell panel viability, ATPlite luminescence, 48 h, control line for the selectivity index; series mostly up to 57.5 µM
Outline: as §3

JEG-3 = assay: as above; settings: Gynecologic cancer cell panel viability, ATPlite luminescence, 48 h; series mostly up to 57.5 µM
Outline: as §3

OV90 = assay: as above; settings: Gynecologic cancer cell panel viability, ATPlite luminescence, 48 h; series mostly up to 57.5 µM
Outline: as §3

HEK293T [4] = assay: qHTS assay to identify novel small-molecules to repurpose for Merkel cell carcinoma treatment (AID 1296009); settings: MCC and control cell lines, CellTiter-Glo viability, 72 h; at 44.8 µM (top of the series) unless noted; note: nearly all actives have a fitted effect of over 60% in size
Outline: as §2

HeLa = assay: Primary qHTS to identify gynecologic anti-cancer compounds using libraries of approved drugs and bioactive compounds (AID 1345084); settings: Gynecologic cancer cell panel viability, ATPlite luminescence, 48 h; series mostly up to 57.5 µM; note: nearly all actives have a fitted effect of over 55% in size
Outline: as §3
% is set by controls: 0 for no effect and ±100 for the full control effect.

CC(C)(C)c1ccc(C(=O)CCCCl)cc1
inactive: max response (HaCat) 3.33% | outcome (NIH3T3 [1]) | Potency (MCC-13) | Potency (MCC-26) | Potency (MKL-1) | Potency (MKL-2) | outcome (NIH3T3 [2]) | Potency (UISO) | Potency (WaGa) | Potency (C33A) | Potency (CAOV3) | Potency (CASKI) | Potency (Es-2) | Potency (Hek293T [3]) | Potency (JEG-3) | Potency (OV90)

CCOC(=O)O[C@]1(C(=O)OCCl)CC[C@H]2[C@@H]3CCC4=CC(=O)C=C[C@]4(C)[C@H]3[C@@H](O)C[C@@]21C
inactive: max response (HaCat) -4.73% | outcome (NIH3T3 [1]) | outcome (HEK293T [4]) | Potency (MCC-13) | Potency (MCC-26) | Potency (MKL-1) | Potency (MKL-2) | outcome (NIH3T3 [2]) | Potency (UISO) | Potency (WaGa) | Potency (C33A) | Potency (CASKI) | Potency (Es-2) | Potency (HeLa) | Potency (Hek293T [3]) | Potency (JEG-3) | Potency (OV90)

NC(=O)NC1N=C([O][Al])NC1=O (stereo unspecified)
inactive: max response (HaCat) 3.4% | max response (NIH3T3 [1]) 1.11% | outcome (HEK293T [4]) | Potency (MCC-13) | Potency (MCC-26) | Potency (MKL-1) | Potency (MKL-2) | Potency (UISO) | Potency (WaGa) | Potency (C33A) | Potency (CAOV3) | Potency (CASKI) | Potency (Es-2) | Potency (HeLa) | Potency (Hek293T [3]) | Potency (JEG-3) | Potency (OV90)

Cn1c(=O)c2c(ncn2CC(=O)O)n(C)c1=O
inactive: max response (HaCat) -42.3% | outcome (NIH3T3 [1]) | Potency (MCC-13) | Potency (MCC-26) | Potency (MKL-1) | Potency (MKL-2) | outcome (NIH3T3 [2]) | Potency (UISO) | Potency (WaGa) | Potency (C33A) | Potency (CAOV3) | Potency (CASKI) | Potency (Es-2) | Potency (HeLa) | Potency (Hek293T [3]) | Potency (JEG-3) | Potency (OV90)

CCCCN(CCCC)C(C(N)=O)c1ccc(OC)cc1 (stereo unspecified)
inactive: max response (HaCat) 2.19% | outcome (NIH3T3 [1]) | Potency (MCC-13) | Potency (MCC-26) | Potency (MKL-1) | Potency (MKL-2) | outcome (NIH3T3 [2]) | Potency (UISO) | Potency (WaGa) | Potency (C33A) | Potency (CAOV3) | Potency (CASKI) | Potency (Es-2) | Potency (HeLa) | Potency (Hek293T [3]) | Potency (JEG-3) | Potency (OV90)

CC(=O)OC[C@H]1O[C@@H](OC(C)=O)[C@H](OC(C)=O)[C@@H]1OC(C)=O
inactive: max response (HaCat) 2.57% | outcome (NIH3T3 [1]) | Potency (MCC-13) | Potency (MCC-26) | Potency (MKL-1) | Potency (MKL-2) | outcome (NIH3T3 [2]) | Potency (UISO) | Potency (WaGa) | Potency (C33A) | Potency (CAOV3) | Potency (CASKI) | Potency (Es-2) | Potency (HeLa) | Potency (Hek293T [3]) | Potency (JEG-3) | Potency (OV90)

CC(=O)N[C@@H](CO)C(=O)N[C@@H](CC(=O)O)C(=O)N[C@@H](CCCCN)C(=O)N1CCC[C@H]1C(=O)O (Ac-SDKP-OH)
inactive: max response (HaCat) -26.1% | max response (NIH3T3 [1]) -0.894% | Potency (MCC-13) | Potency (MCC-26) | Potency (MKL-1) | Potency (MKL-2) | Potency (UISO) | Potency (WaGa) | Potency (C33A) | Potency (CAOV3) | Potency (CASKI) | Potency (Es-2) | Potency (HeLa) | Potency (Hek293T [3]) | Potency (JEG-3) | Potency (OV90)

Cc1cc(=O)oc2cc(O[C@@H]3SC[C@@H](O)[C@H](O)[C@H]3O)ccc12
inactive: max response (HaCat) 4.75% | outcome (NIH3T3 [1]) | Potency (MCC-13) | Potency (MCC-26) | Potency (MKL-1) | Potency (MKL-2) | outcome (NIH3T3 [2]) | Potency (UISO) | Potency (WaGa) | Potency (C33A) | Potency (CAOV3) | Potency (CASKI) | Potency (Es-2) | Potency (HeLa) | Potency (Hek293T [3]) | Potency (JEG-3) | Potency (OV90)

C/C(=N\O)[C@@H](C)NCC(C)(C)CN[C@H](C)/C(C)=N/O
inactive: max response (HaCat) -13.6% | max response (NIH3T3 [1]) -0.119% | Potency (MCC-13) | Potency (MCC-26) | Potency (MKL-1) | Potency (MKL-2) | Potency (UISO) | Potency (WaGa) | Potency (C33A) | Potency (CAOV3) | Potency (CASKI) | Potency (Es-2) | Potency (HeLa) | Potency (Hek293T [3]) | Potency (JEG-3)

O=c1[nH]c(=O)n([C@H]2O[C@H](CO)[C@@H](O)[C@@H]2O)cc1/C=C\Br
inactive: max response (HaCat) 4.03% | max response (NIH3T3 [1]) -0.191% | outcome (HEK293T [4]) | Potency (MCC-13) | Potency (MCC-26) | Potency (MKL-1) | Potency (MKL-2) | Potency (UISO) | Potency (WaGa) | Potency (C33A) | Potency (CAOV3) | Potency (CASKI) | Potency (Es-2) | Potency (HeLa) | Potency (Hek293T [3]) | Potency (JEG-3) | Potency (OV90)

CC(=O)O[C@H]1CC[C@@]2(C)C(=CC[C@@H]3[C@@H]2CC[C@]2(C)C(C(C)=O)=CC[C@@H]32)C1
inactive: max response (HaCat) -12.2% | max response (NIH3T3 [1]) -1.15% | Potency (MCC-13) | Potency (MCC-26) | Potency (MKL-1) | Potency (MKL-2) | Potency (UISO) | Potency (WaGa) | Potency (C33A) | Potency (CAOV3) | Potency (CASKI) | Potency (Es-2) | Potency (HeLa) | Potency (Hek293T [3]) | Potency (JEG-3) | Potency (OV90)

CC(C)C[C@@H]1[C@H](c2ccccc2)OC(=O)N1CCCN1CCCCCC1
inactive: max response (HaCat) -13.9% | max response (NIH3T3 [1]) -3.61% | Potency (MCC-13) | Potency (MCC-26) | Potency (MKL-1) | Potency (MKL-2) | Potency (UISO) | Potency (WaGa) | Potency (C33A) | Potency (CAOV3) | Potency (CASKI) | Potency (Es-2) | Potency (HeLa) | Potency (Hek293T [3]) | Potency (JEG-3) | Potency (OV90)

Cc1ccc2c(Cl)cc(Cl)c(O)c2n1
inactive: max response (HaCat) -10% | max response (NIH3T3 [1]) 2.93% | Potency (MCC-13) | Potency (MCC-26) | Potency (MKL-1) | Potency (MKL-2) | Potency (UISO) | Potency (WaGa) | Potency (C33A) | Potency (CAOV3) | Potency (CASKI) | Potency (Es-2) | Potency (HeLa) | Potency (Hek293T [3]) | Potency (JEG-3) | Potency (OV90)

CCCOc1ccc2c(c1)CC[C@@H]1[C@@H]2CC[C@]2(C)C(OC)CC[C@@H]12 (stereo partly specified)
inactive: max response (HaCat) 2.29% | max response (NIH3T3 [1]) 0.167% | Potency (MCC-13) | Potency (MCC-26) | Potency (MKL-1) | Potency (MKL-2) | Potency (UISO) | Potency (WaGa) | Potency (C33A) | Potency (CAOV3) | Potency (CASKI) | Potency (Es-2) | Potency (HeLa) | Potency (Hek293T [3]) | Potency (JEG-3) | Potency (OV90)

O=C(CS(=O)Cc1ccco1)NC/C=C\COc1cc(CN2CCCCC2)ccn1 (stereo unspecified)
inactive: max response (HaCat) -5.87% | max response (NIH3T3 [1]) -2.51% | Potency (MCC-13) | Potency (MCC-26) | Potency (MKL-1) | Potency (MKL-2) | Potency (UISO) | Potency (WaGa) | Potency (C33A) | Potency (CAOV3) | Potency (CASKI) | Potency (Es-2) | Potency (HeLa) | Potency (Hek293T [3]) | Potency (JEG-3) | Potency (OV90)
